Inconclusive results are not listed. Active and inactive are the calls of the source. Calls come from the whole dose curve; as a rule, active = well fitted inhibition curve with a large enough effect; inconclusive = small, poorly fitted or top-dose-only effect; inactive = no such curve, though single readings can be large or run the other way.
experiment: qHTS assay for measurement of the activity of small molecule inhibitors on Zika virus induced Caspase-3 activity in human iPSC derived neural progenitor cells (hNPCs) (AID 1224857); details: hNPCs ZIKV-induced caspase-3/7, Caspase-Glo luminescence, 6 h; series mostly up to 45.7 µM; note: nearly all actives have a fitted effect of over 65% in size
Method in brief: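 Cells were plated at 350 per well and grown 16 to 20 hours. Compound pretreatment lasted one hour, after which ZIKV (2 FFU/cell) was added for 6 hours. Percent inhibition was normalized between uninfected and infected controls.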

Row | SMILES | outcome
1 | CCc1cc2c(s1)-n1c(C)nnc1CN=C2c1ccccc1Cl | inactive
2 | CC1(C)C(C=C(Cl)Cl)C1C(=O)OC(C#N)c1cccc(Oc2ccccc2)c1 (centres undefined) | inactive
3 | Clc1ccccc1N1CCNCC1 | inactive
4 | CN(C)CCc1c[nH]c2cccc(OP(=O)(O)O)c12 | inactive
5 | CNCC(=O)c1ccc(O)c(O)c1 | inactive
6 | CC(=O)C1CCOC1=O (centres undefined) | inactive
7 | c1ccc(N2CCNCC2)cc1 | inactive
8 | C[C@H](N)C(=O)c1ccccc1 | inactive
9 | O=C(O)c1ccc(=O)[nH]c1 | inactive
10 | CN1CC[C@]23c4c5ccc(O)c4O[C@H]2[C@@H](O)CC[C@H]3[C@H]1C5 | inactive
11 | CCC(C)C(C)(COC(N)=O)COC(N)=O (centres undefined) | inactive
12 | C[C@]12CC[C@H]3[C@@H](CCC4=CC(=O)CC[C@@H]43)[C@@H]1CC[C@@H]2OC(=O)CCc1ccco1 | inactive
13 | O=C1OC(CCN2CCCCC2)OC1(c1ccccc1)c1ccccc1 (centres undefined) | inactive
14 | CC(Cc1ccccc1)NCCn1cnc2c1c(=O)n(C)c(=O)n2C (centres undefined) | inactive
15 | CCN(CCO)CCn1c(Cc2ccccc2)nc2c1c(=O)n(C)c(=O)n2C | inactive
16 | CC(Cc1ccccc1)N(C)Cc1ccco1 (centres undefined) | inactive
17 | Nc1ccccc1 | inactive
18 | ClCCN1CCCC1 | inactive
19 | COc1cccc(C(=O)CCN[C@@H](C)[C@H](O)c2ccccc2)c1 | inactive
20 | CCCN(CCC)C(=O)Cc1c(-c2ccc(Cl)cc2)nc2ccc(Cl)cn12 | inactive

Row | SMILES | outcome
21 | C[C@@H]1CC2=CC(=O)CC[C@@H]2[C@H]2CC[C@@]3(C)[C@@H](CC[C@]3(C)O)[C@@H]21 | inactive
22 | CCN[C@@H](C)Cc1ccccc1 | inactive
23 | C=CCC1(C(C)CC)C(=O)NC(=O)NC1=O (centres undefined) | inactive
24 | CC[N+]1(CC)CCC(OC(=O)C(O)(c2ccccc2)c2ccccc2)C1 (centres undefined) | inactive
25 | CCN[C@@H](C)Cc1cccc(C(F)(F)F)c1 | inactive
26 | C#CC(O)(C=CCl)CC (centres undefined) | inactive
27 | CC(C(=O)c1ccccc1)N(C)C (centres undefined) | inactive
28 | COc1cc(CCN)cc(OC)c1OC | inactive
29 | C[N+]1(CCF)[C@@H]2CC[C@H]1CC(OC(=O)C(O)(c1ccccc1)c1ccccc1)C2 (some centres undefined) | inactive
30 | COC(=O)C(Cl)C(=O)OC | inactive
31 | COP(=S)(OC)Oc1cc(Cl)c(Cl)cc1Cl | inactive
32 | C[C@]12Cc3cn[nH]c3C[C@@H]1CC[C@@H]1[C@@H]2CC[C@@]2(C)[C@H]1CC[C@]2(C)O | inactive
33 | COc1ccc2c3c1O[C@H]1[C@H](O)CC[C@H]4[C@@H](C2)N(C)CC[C@@]341 | inactive
34 | O=c1c(C2CC(c3ccc(-c4ccc(Br)cc4)cc3)Cc3ccccc32)c(O)sc2ccccc12 (centres undefined) | inactive
35 | C[C@]12CCC(=O)C=C1CC[C@@H]1[C@@H]2CC[C@@]2(C)[C@H]1CC[C@]2(C)O | inactive
36 | CCCOC(=O)c1cncn1C(C)c1ccccc1 (centres undefined) | inactive
37 | O=c1[nH]c2ccccc2n1C1CCNCC1 | inactive
38 | CC(C)(N)Cc1ccccc1Cl | inactive
39 | COc1cc(CC(C)N)cc(OC)c1OC (centres undefined) | inactive

— PubChem BioAssay (NCATS)
